ULK1 primary – inhibitors of human ULK1 kinase; AlphaScreen Atg13 phosphorylation by ULK1, luminescence; O75385; actives 1.9% (n = 30,000); inhibition, % at 5.96 µM; in the data active means inhibition above about 43%
ASK1 inh – inhibitors of human ASK1 kinase; actives 0.99% (n = 22,000); inhibition, % at 7.44 µM; AlphaScreen MKK6 phosphorylation by ASK1, luminescence; AID 1159602; Q99683; in the data active means inhibition above about 35%
TruHits interf – AlphaScreen optical interference dose response, ASK1 counter-screen; AlphaScreen TruHits beads, signal interference counterscreen; shares compounds with ASK1 inh; actives 20% (n = 220); AID 1159604; IC50, µM;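 active means IC50 of 10 µM or lower in the counterscreen; inactive means IC50 above 10 µM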;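 further: loss of AlphaScreen light from TruHits beads alone with no ASK1 enzyme present; potency of signal reduction so a low IC50 flags an assay artifact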
A number is an active result; – = inactive; · = no result given; ! = not confirmed by another sample. Only some compounds are listed: those with a hit (about 2.5% of all), similar ones and a draw of the others.

SMILES | ULK1 primary | ASK1 inh | TruHits interf
COc1cc2nc(Nc3cccc(N(C)C)c3)nc(Nc3ccccc3)c2cc1OC | – | 42 | 4.3
CCCNc1nc(Nc2ccccn2)nc2c1ncn2-c1ccsc1 | – | – | ·
Cn1nccc1Nc1nc(NCc2ccccc2)c2ncn(Cc3ccc(C(F)(F)F)cc3)c2n1 | – | – | ·
COc1ccc2c(c1)CC(C(=O)Nc1ccc(-c3cn[nH]c3)cc1OCCC(C)C)CO2 (stereo not drawn) | – | – | ·
O=C(NCCO)c1csc(-c2csc3ccccc23)n1 | – | – | ·
c1ccc(CCn2ncc(-c3ccnc(Nc4ccc(N5CCOCC5)cc4)c3)c2Nc2ccccc2)cc1 | – | 41 | –
COc1ccc(CCNC(=O)c2cncc(-c3cccc(C(C)=O)c3)c2)cc1 | – | – | ·
Cc1cc(O)c2c(c1)Cc1cccc(O)c1C2=O | 44 | · | ·
CC(C)n1cnc2c(Nc3ccc4c(c3)OCO4)nc(N3CCN(Cc4ccc5c(c4)OCO5)CC3)nc21 | – | – | ·
COc1cc(Nc2nc3ccc(C(=O)NCc4cccnc4)cc3s2)cc(OC)c1OC | – | – | ·
Cc1cccc(Nc2ccc3c(cnn3-c3cccc(C(=O)NCCN4CCNCC4)c3)c2)c1Cl | – | 43.1 | –
c1ccc(Nc2nc(N3CCC(N4CCOCC4)CC3)nc3nc[nH]c23)cc1 | – | – | ·
CC(=O)Nc1ccc(Nc2nc(Nc3ncccn3)nc3c2ncn3C(C)C)cc1 | 47 | – | ·
CC(O)c1ccc(Nc2nccc(-c3ccc(NS(C)(=O)=O)cc3)n2)cc1 (stereo not drawn) | 69 | – | ·
COc1cc2nc(-c3ccccc3)nc(NCCCN3CCOCC3)c2cc1OC | – | – | ·
CCN(CC)C(=O)C1CCCN(c2nc(C)cc(Nc3ccc(Oc4ccccc4)cc3)n2)C1 (stereo not drawn) | – | – | ·
O=C(NCCN1CCOCC1)c1cccc(-n2ncc3cc(Nc4ccccc4F)ccc32)c1 | – | – | ·
Nc1nc(Nc2ccc(-n3ccnc3)cc2)nc2c1ncn2Cc1ccc(C(F)(F)F)cc1 | – | – | ·
COc1cc(Nc2ccnc(-c3ccc(C(=O)N4CCN(C)CC4)cc3)n2)cc(OC)c1OC | – | – | ·
N[C@@H](Cc1ccc(Br)cc1)C(=O)N1CCC(c2nc(-c3ccncc3)no2)C1 (stereo partly drawn) | – | – | ·
O=C(NCCc1ccc(O)cc1)c1ccnc(-c2ccc(C(=O)NC3CC3)cc2)c1 | – | – | ·
CCCNc1ccnc(-c2cccc(N)c2)n1 | – | – | ·
COc1ccc(CCNc2nc(NC3CCN(Cc4ccccc4)CC3)nc3c2ncn3C2CCCCC2)cc1 | – | 43.4 | –
CCN(CC)c1nc(NCCc2ccc(OC)cc2)nc(Nc2cccc(N(C)C)c2)n1 | – | – | ·
O=C(Nc1ccc(-c2ncnc3[nH]ccc23)cc1)C1COc2ccccc2O1 (stereo not drawn) | – | 38.0 | –
SMILES | ULK1 primary | ASK1 inh | TruHits interf
COc1ccc(CCNc2nc(Nc3cccc(N(C)C)c3)nc3cc(OC)c(OC)cc23)cc1 | – | 61.1 | 7.62
COc1ccc2c(c1)CC(C(=O)Nc1ccc(-c3cn[nH]c3)cc1OCCN(Cc1ccccc1)Cc1ccccc1)CO2 (stereo not drawn) | – | 41.3 | –
Cc1cnc(-c2ccc(N3CCN(C)CC3)cc2)nc1NCCOc1ccccc1 | – | – | ·
CCCNC(=O)c1ccnc(-c2ccccc2)c1 | – | – | ·
COc1ccc(CCNc2nc(Nc3nc4ccccc4n3C)nc3c2ncn3C2CCCCC2)cc1 | – | – | ·
Cc1cnc(Nc2nc3ccccc3n2C)nc1Nc1ccc(N2CCOCC2)cc1 | – | 39 | –
COc1cc(Nc2nc(NC3CCN(Cc4ccccc4)CC3)nc3c2ncn3-c2ccsc2)cc(OC)c1OC | – | – | ·
COc1ccc(CCNc2nc(Nc3ccc(N4CCOCC4)cc3)ncc2C)cc1 | – | 40.4 | –
CC(C)n1cnc2c(Nc3ccc4c(c3)OCO4)nc(N3CCC(N4CCOCC4)CC3)nc21 | – | – | ·
O=C1CCCN1CCn1cnc2c(NCCO)nc(Nc3ccc4ncccc4c3)nc21 | – | – | ·
COc1cc2nc(Nc3ccc(N4CCOCC4)cc3)nc(Nc3ccc(N4CCOCC4)cc3)c2cc1OC | – | 64 | 5.6
COc1cc2nc(Nc3nc4ccccc4n3C)nc(Nc3ccc4c(c3)OCO4)c2cc1OC | – | – | ·
CNC(=O)c1ccccc1Nc1cc(NC(=O)Cc2cccs2)ncc1C(F)(F)F | 46 | – | ·
Cc1nc(C)n(-c2ccc(Nc3nccc(-c4cc(F)cc(-c5ccnn5C)c4)n3)cc2)n1 | – | – | ·
N#C/C(=C\c1nn(-c2ccccc2)c(N)c1C#N)c1ccco1 | 45 | · | ·
CC(=O)Nc1ccc(Nc2cc(Nc3ccncc3)nc(N)n2)cc1 | – | – | ·
CNC(=O)c1ccccc1Nc1cc(Nc2ccc(C(=O)NC[C@H](O)C(=O)N(C)C)cc2OC)ncc1C(F)(F)F | 89 | – | ·
CC(C)NC1CCC(Nc2cc(Nc3ccccc3C(N)=O)c(C(F)(F)F)cn2)CC1 (stereo not drawn) | – | – | ·
CNC[C@H](O)c1ccc(O)c(O)c1 | – | · | ·
CC(C)NC(=O)c1cccc(NC(=O)Nc2ccc(-c3cn[nH]c3)cc2)c1 | – | – | ·
COc1ccc2c(c1)CC(C(=O)Nc1ccc(-c3cn[nH]c3N)cc1)CO2 (stereo not drawn) | – | – | ·
NC(=O)c1ccccc1Nc1ccnc(Nc2ccc(N3CCOCC3)cc2)c1 | – | – | ·
Oc1ccc(CCNc2nc(N3CCN(Cc4ccc5c(c4)OCO5)CC3)nc3c2ncn3C2CCCCC2)cc1 | – | – | ·
O=C(Nc1ccc2[nH]ncc2c1)c1ccnc(N[C@@H](CO)Cc2ccccc2)c1 | – | – | ·
Cc1cc(Nc2ccccc2)nc(N2CCN(Cc3ccc4c(c3)OCO4)CC2)n1 | – | – | ·
SMILES | ULK1 primary | ASK1 inh | TruHits interf
c1nc2nc(Nc3ccc(N4CCOCC4)cc3)nc(Nc3ccc(N4CCOCC4)cc3)c2[nH]1 | – | – | ·
CC(C)n1cnc2c(Nc3ccccc3)nc(Nc3cnccn3)nc21 | – | – | ·
N#Cc1c(N)sc(=S)c2c1CCN(Cc1ccccc1)C2 | 75 | · | ·
Cc1nc(C)n(-c2ccc(Nc3nccc(-c4ccccc4)n3)cc2)n1 | – | – | ·
COc1cc(NC(=O)c2cccc(-n3cc(NC(=O)Nc4ccccc4)cn3)c2)cc(OC)c1OC | – | – | ·
O=C(NCc1cccc(C(F)(F)F)c1)c1ccnc(N2CCC(N3CCOCC3)CC2)c1 | – | – | ·
COc1ccc(CCNc2nc(Nc3ccc(N4CCOCC4)cc3)nc3c2ncn3Cc2ccc(C(F)(F)F)cc2)cc1 | – | 71.6 | 9.52
Cc1cccc(NC(=O)Nc2cnn(-c3cccc(C(=O)Nc4ccncn4)c3)c2)c1 | – | – | ·
CC(=O)c1cccc(-c2nc(NCCN3CCOCC3)c3ncn(CCN4CCCC4=O)c3n2)c1 | – | – | ·
Cc1cc(Nc2cc(Nc3ccccc3C(N)=O)ccn2)ccc1N1CCOCC1 | – | – | ·

Bioassay records from PubChem BioAssay.
